Measurements from PubChem BioAssay (EPA / NIEHS).
“And” between values parts separate entries of the source, which are not always exact repeats. Equal values may be shown once. Records with an inconclusive call do not appear. The source made the active and inactive calls. How the source made its calls: active means hit-call score of the fitted dose curve at least 0.9, where 1 is the maximum; inconclusive means response in the unintended direction; inactive means score below 0.9.

Columns and labels:
[1] = test system: guinea pig Histamine Receptor (H2), gene 100729734; assay: NVS_GPCR_gH2: NovaScreen (NVS) G Protein-Coupled Receptor Assay for guinea pig Histamine Receptor (H2) (AID 2283342)
Method in brief: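 Radioligand displacement on guinea pig striatal membranes, 1 h after dosing, filter-based scintillation counting; loss of signal versus DMSO. Single-point screen at 25 uM in duplicate, then concentration-response up to 50 uM.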

[2] = molecular target: human Constitutive Androstane Receptor (CAR), NR1I3 (gene 9970) (UniProt Q14994); assay: NVS_NR_hCAR_Antagonist: NovaScreen (NVS) Nuclear Receptor Binding Assay for human Constitutive Androstane Receptor Antagonism (CAR) (AID 2283344)
human Constitutive Androstane Receptor (CAR), NR1I3 (gene 9970), sequence (Q14994 whole entry, looked up): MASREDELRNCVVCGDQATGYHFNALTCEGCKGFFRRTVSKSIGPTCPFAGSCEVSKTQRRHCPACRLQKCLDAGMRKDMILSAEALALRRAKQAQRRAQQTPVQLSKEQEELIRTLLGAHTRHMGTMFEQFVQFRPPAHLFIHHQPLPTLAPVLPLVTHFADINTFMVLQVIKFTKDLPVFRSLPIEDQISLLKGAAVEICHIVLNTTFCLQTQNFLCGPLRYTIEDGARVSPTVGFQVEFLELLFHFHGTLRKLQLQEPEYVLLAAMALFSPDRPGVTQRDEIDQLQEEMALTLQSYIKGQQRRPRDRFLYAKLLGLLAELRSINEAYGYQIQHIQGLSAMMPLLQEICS
Method in brief: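 Cell-free TR-FRET binding read 1 h after dosing, antagonist mode; loss of signal versus DMSO baseline. Primary screen in duplicate at a single 25 uM; actives retested in concentration series.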

[3] = molecular target: Estrogen receptor (Homo sapiens) + Estrogen receptor beta (Homo sapiens) (UniProt P03372+Q92731); assay: OT_ER_ERaERb_0480: Odyssey Thera (OT) 8-hour HEK293T Protein-Complementation Assay for Estrogen Receptor-alpha/-beta Heterodimer (AID 2283352)
Estrogen receptor (Homo sapiens) + Estrogen receptor beta (Homo sapiens), sequence (P03372 whole entry, looked up): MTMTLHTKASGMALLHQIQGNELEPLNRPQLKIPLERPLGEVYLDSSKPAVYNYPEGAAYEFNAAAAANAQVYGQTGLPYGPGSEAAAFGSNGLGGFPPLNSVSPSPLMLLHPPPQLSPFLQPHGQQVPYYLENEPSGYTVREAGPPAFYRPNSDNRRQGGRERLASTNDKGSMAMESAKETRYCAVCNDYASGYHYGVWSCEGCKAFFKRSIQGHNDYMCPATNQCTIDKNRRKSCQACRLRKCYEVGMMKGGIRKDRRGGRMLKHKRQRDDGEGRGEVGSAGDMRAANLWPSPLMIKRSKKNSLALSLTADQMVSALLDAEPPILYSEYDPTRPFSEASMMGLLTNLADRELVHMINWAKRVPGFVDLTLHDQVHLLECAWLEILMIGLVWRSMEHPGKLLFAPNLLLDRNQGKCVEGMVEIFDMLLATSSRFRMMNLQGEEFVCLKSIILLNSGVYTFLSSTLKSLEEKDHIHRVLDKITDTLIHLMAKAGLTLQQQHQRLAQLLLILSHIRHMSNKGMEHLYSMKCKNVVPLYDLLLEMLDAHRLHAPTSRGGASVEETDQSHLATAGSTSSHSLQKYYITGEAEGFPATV
Estrogen receptor (Homo sapiens) + Estrogen receptor beta (Homo sapiens), sequence (Q92731 whole entry, looked up): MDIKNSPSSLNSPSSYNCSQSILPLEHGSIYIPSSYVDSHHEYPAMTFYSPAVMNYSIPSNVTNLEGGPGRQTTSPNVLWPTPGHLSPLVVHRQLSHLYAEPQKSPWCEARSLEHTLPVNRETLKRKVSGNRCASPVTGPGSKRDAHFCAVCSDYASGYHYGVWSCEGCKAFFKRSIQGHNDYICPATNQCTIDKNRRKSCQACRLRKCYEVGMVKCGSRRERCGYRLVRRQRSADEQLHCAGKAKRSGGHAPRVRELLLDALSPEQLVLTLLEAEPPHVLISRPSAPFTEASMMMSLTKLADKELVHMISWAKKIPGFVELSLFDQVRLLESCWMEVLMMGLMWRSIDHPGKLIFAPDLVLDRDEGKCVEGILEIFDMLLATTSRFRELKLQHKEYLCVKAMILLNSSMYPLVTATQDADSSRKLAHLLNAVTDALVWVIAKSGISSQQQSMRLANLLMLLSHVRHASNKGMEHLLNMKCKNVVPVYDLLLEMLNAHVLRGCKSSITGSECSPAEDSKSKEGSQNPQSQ
Method in brief: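 Compound added to HEK293T cells carrying split-reporter-tagged ER-alpha and ER-beta LBDs, incubated 8 hours, then imaged by laser scanning cytometer. Signal rise in nucleus, or nucleus and cytoplasm, over vehicle was fitted in the positive direction.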

[4] = molecular target: Estrogen receptor (Homo sapiens) (UniProt P03372); assay: OT_ER_ERaERa_1440: Odyssey Thera (OT) 24-hour HEK293T Protein-Complementation Assay for Estrogen Receptor-alpha/-alpha Homodimer (AID 2283349);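 further: hits raise fluorescence above DMSO for agonists and antagonists alike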
Estrogen receptor (Homo sapiens), sequence (P03372 whole entry, looked up, the tested form may be a part): as the sequence (P03372 whole entry, looked up) above
Method in brief: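 Protein-fragment complementation between two human ERα ligand-binding domains (aa 310-547) in stably transfected HEK293T cells was monitored after 24 h treatment, using fluorescence intensity relative to vehicle controls.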

[5] = molecular target: Estrogen receptor (Homo sapiens) (UniProt P03372); assay: OT_ER_ERaERa_0480: Odyssey Thera (OT) 8-hour HEK293T Protein-Complementation Assay for Estrogen Receptor-alpha/-alpha Homodimer (AID 2283351);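 further: rise in fluorescence from reassembled reporter fragments on ERα LBD homodimer in nucleus or whole cell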
Method in brief: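 HEK293T, stable ERα LBD (aa 310-547) PCA homodimer; 8 h compound exposure; fluorescence intensity, laser scanning cytometer; positive fitting direction, DMSO baseline.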

[6] = molecular target: Estrogen receptor (Homo sapiens) (UniProt P03372); assay: NVS_NR_hER: NovaScreen (NVS) Nuclear Receptor Binding Assay for human Estrogen Receptor (ER) (AID 2283348)
Method in brief: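 Scintillation signal from bound radioligand was measured 18 hours after chemical addition to cell-free MCF7 protein extracts, with DMSO as baseline. Activity was scored as signal loss; compounds ran first at 25 uM in duplicate.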

[7] = molecular target: chimpanzee Androgen Receptor (AR), AR (gene 747460) (UniProt O97775); assay: NVS_NR_cAR: NovaScreen (NVS) Nuclear Receptor Binding Assay for chimpanzee Androgen Receptor (AR) (AID 2283346);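 further: radioligand displacement from AR measured by scintillation counting in a cell-free assay; a loss of bound radioligand signal versus DMSO counts as binding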
chimpanzee Androgen Receptor (AR), AR (gene 747460), sequence (O97775 whole entry, looked up): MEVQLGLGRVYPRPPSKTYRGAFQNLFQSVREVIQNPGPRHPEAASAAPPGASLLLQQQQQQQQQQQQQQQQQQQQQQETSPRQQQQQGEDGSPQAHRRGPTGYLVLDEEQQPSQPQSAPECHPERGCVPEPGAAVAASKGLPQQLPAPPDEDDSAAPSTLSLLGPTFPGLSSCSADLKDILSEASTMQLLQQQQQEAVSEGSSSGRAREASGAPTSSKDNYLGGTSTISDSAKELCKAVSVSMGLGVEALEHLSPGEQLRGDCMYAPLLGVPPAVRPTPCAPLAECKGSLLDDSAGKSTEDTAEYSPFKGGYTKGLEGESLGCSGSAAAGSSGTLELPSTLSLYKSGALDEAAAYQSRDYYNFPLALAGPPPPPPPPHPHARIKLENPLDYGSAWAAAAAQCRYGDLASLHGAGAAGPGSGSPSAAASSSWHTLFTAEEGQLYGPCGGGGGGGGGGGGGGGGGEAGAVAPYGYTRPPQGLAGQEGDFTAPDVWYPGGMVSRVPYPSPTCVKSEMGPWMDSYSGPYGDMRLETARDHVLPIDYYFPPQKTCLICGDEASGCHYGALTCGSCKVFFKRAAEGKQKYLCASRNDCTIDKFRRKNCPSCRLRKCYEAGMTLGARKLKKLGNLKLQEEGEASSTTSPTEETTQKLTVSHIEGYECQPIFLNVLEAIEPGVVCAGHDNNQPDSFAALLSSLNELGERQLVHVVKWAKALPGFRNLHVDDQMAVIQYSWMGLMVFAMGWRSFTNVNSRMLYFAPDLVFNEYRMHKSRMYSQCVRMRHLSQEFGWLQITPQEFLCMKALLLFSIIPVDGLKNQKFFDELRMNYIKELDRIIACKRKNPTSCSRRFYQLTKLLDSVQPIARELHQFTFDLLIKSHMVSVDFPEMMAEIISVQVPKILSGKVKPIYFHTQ
Method in brief: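 Cell-free competition binding with insect-cell (Sf9/Sf21) extracted chimpanzee AR; scintillation signal from lysate at 72 h. Screened in duplicate at 25 uM, then concentration-response for actives; fitting relative to DMSO.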

[8] = molecular target: Androgen Receptor/SRC-1 Co-activator, AR (gene 367) (UniProt P10275); assay: OT_AR_ARSRC1_0960: Odyssey Thera (OT) 16-hour HEK293T Protein-Complementation Assay for Androgen Receptor/SRC-1 Co-activator (AID 2283353);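 further: actives raise the signal above DMSO so potency reflects increased AR and SRC-1 complex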
Androgen Receptor/SRC-1 Co-activator, AR (gene 367), sequence (P10275 whole entry, looked up, the tested form may be a part): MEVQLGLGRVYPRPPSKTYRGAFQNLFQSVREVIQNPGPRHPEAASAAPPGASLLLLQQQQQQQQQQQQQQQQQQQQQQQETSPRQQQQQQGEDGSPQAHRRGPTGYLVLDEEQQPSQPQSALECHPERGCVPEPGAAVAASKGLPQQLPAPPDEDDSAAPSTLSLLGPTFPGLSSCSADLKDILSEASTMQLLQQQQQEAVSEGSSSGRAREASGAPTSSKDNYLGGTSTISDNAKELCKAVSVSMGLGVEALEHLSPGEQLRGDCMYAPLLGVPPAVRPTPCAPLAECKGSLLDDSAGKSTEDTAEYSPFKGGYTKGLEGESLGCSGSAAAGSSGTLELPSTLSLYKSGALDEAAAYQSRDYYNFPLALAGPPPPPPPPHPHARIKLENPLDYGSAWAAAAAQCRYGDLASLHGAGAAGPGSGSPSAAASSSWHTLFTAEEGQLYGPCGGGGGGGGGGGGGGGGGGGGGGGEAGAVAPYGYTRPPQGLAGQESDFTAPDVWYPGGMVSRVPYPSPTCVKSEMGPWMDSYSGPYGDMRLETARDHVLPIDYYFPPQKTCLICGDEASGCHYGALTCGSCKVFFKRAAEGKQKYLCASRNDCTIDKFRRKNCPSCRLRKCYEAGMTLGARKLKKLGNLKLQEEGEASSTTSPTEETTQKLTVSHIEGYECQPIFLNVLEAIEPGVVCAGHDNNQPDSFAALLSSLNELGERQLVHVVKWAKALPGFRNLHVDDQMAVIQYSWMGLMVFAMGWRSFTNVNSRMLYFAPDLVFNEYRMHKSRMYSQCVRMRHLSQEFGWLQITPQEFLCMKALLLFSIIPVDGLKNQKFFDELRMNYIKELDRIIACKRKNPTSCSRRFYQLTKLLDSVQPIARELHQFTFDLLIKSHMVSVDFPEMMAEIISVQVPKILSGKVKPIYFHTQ
Method in brief: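 Split-Venus PCA, AR/SRC-1 fusions, stable HEK293T; 16 h compound exposure; imaged at 488 and 635 nm; N/C ratio (488 nm channel), min 400 cells/image; positive-direction fit, DMSO baseline.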

## O=C(c1ccc(OCCN2CCCCC2)cc1)c1c(-c2ccc(O)cc2)sc2cc(O)ccc12
[1]
  AC50: 4.18 µM (active)
[2]
  AC50: 38.5 µM (active)

## CC/C(=C(\c1ccccc1)c1ccc(OCCN(C)C)cc1)c1ccccc1
[1]
  AC50: 4.7 µM (active) and 1.19 µM (active)

## C[C@]12CC[C@@H]3c4ccc(O)cc4CC[C@H]3[C@@H]1CC[C@@H]2O
[2]
  outcome: inactive

## CC(C)(CO)CO
[3]
  outcome: inactive

## CCCCCC(=O)O[C@]1(C(C)=O)CC[C@H]2[C@@H]3CCC4=CC(=O)CC[C@]4(C)[C@H]3CC[C@@]21C
[3]
  outcome: inactive

## CCCCCCCCOC(C)=O
[4]
  outcome: inactive

## CCCCN(CCCC)CCCCCCN(CCCC)CCCC
[4]
  outcome: inactive
[5]
  outcome: inactive

## CCCO
[4]
  outcome: inactive

## CC12CCC(C1)C(C)(C)C2O (stereo unspecified)
[6]
  outcome: inactive
[4]
  outcome: inactive
[5]
  outcome: inactive
[3]
  outcome: inactive

## CN1CCc2cccc3c2[C@H]1Cc1ccc(O)c(O)c1-3
[6]
  AC50: 0.02 µM (active)
[4]
  outcome: inactive

## CC(C)N(c1ccccc1)C(C)C
[4]
  outcome: inactive
[5]
  outcome: inactive

## CC1=CCC(=C(C)C)CC1
[4]
  outcome: inactive
[5]
  outcome: inactive

## Nc1cc([N+](=O)[O-])ccc1C(=O)O
[6]
  outcome: inactive

## NNC(=O)OCc1ccccc1
[6]
  outcome: inactive

## CCCC[N+](C)(CCCC)CCCC
[4]
  outcome: inactive
[5]
  outcome: inactive

## O=C(O)c1ccccc1O
[4]
  outcome: inactive
[5]
  outcome: inactive

## C=CCCCCCCCCC(=O)OCC
[4]
  outcome: inactive

## c1ccc(OCCOc2ccccc2)cc1
[6]
  outcome: inactive
[4]
  outcome: inactive

## CCNC(=S)NCC
[6]
  outcome: inactive
[4]
  outcome: inactive
[5]
  outcome: inactive

## CCCCCCC(C)O (stereo unspecified)
[6]
  AC50: 43.2 µM (active)
[4]
  outcome: inactive
[3]
  outcome: inactive

## Cc1cccc(C)c1
[4]
  outcome: inactive

## NCCN1CCNCC1
[4]
  outcome: inactive
[5]
  outcome: inactive

## C=C(C)C(N)=O
[4]
  outcome: inactive

## OCC=Cc1ccccc1
[4]
  outcome: inactive

## CCCCCCCCCCCCN1CCOCC1
[4]
  outcome: inactive
[5]
  outcome: inactive

## CCC(C)C1CCCCC1=O (stereo unspecified)
[4]
  outcome: inactive

## C=CC(C)CCCC(C)(C)O (stereo unspecified)
[4]
  outcome: inactive

## CN(C)c1ccc(C=O)cc1
[6]
  outcome: inactive

## COC(=O)C(C)Oc1ccc(Oc2ncc(C(F)(F)F)cc2Cl)cc1 (stereo unspecified)
[4]
  outcome: inactive
[5]
  outcome: inactive

## c1ccc(Cc2ccccc2)cc1
[4]
  outcome: inactive

## OC[C@@H](O)[C@H](O)[C@@H](O)[C@@H](O)CO
[7]
  outcome: inactive
[4]
  outcome: inactive
[5]
  outcome: inactive

## CCc1cccc(O)c1
[6]
  outcome: inactive
[4]
  outcome: inactive
[5]
  outcome: inactive
[3]
  outcome: inactive

## C1=COCCC1
[4]
  outcome: inactive

## [O-]/[N+](=N\O)c1ccccc1
[7]
  outcome: inactive
[5]
  outcome: inactive

## O=C(O)C1=NN(c2ccc(S(=O)(=O)O)cc2)C(=O)C1
[4]
  outcome: inactive
[5]
  outcome: inactive

## NC(=O)c1cccnc1
[4]
  outcome: inactive

## NC(N)=S
[4]
  outcome: inactive
[5]
  outcome: inactive

## CCCCC/C=C\C=C\C(=O)OCC
[6]
  AC50: 42.7 µM (active)
[4]
  outcome: inactive
[5]
  outcome: inactive

## CCCCCC1C(=O)CCC1CC(=O)OC (stereo unspecified)
[7]
  AC50: 17.7 µM (active)
[4]
  outcome: inactive
[5]
  outcome: inactive

## CC(=O)OC/C=C(C)/C=C/C=C(C)/C=C/C1=C(C)CCCC1(C)C
[4]
  outcome: inactive

## CC(O)CNCC(C)O (stereo unspecified)
[4]
  AC50: 18 µM (active)

## O=C(O)c1cc2ccccc2cc1O
[6]
  outcome: inactive

## CN(C)C(=O)Nc1ccccc1
[4]
  outcome: inactive

## C=C(C)C(=O)OCCC(C)OC(=O)C(=C)C (stereo unspecified)
[5]
  outcome: inactive

## CCCCCCCCCCOC(=O)c1ccccc1C(=O)OCCCCCCCC
[4]
  outcome: inactive
[3]
  outcome: inactive
[8]
  outcome: inactive

## CCCc1ccc(N)cc1
[5]
  outcome: inactive

## CC(=O)c1ccc2ccccc2c1
[4]
  outcome: inactive
[5]
  outcome: inactive
[3]
  outcome: inactive

## CC(=O)Oc1c(C)c(C)c2c(c1C)CC[C@@](C)(CCC[C@H](C)CCC[C@H](C)CCCC(C)C)O2
[5]
  outcome: inactive

## CCCCC(CC)COCCO (stereo unspecified)
[3]
  outcome: inactive

## O=S(=O)(O)c1cc(S(=O)(=O)O)c2c(N=Nc3ccccc3)c(O)ccc2c1
[5]
  outcome: inactive
[3]
  outcome: inactive

## CC1=CCC(C(C)C)=CC1
[4]
  outcome: inactive
[5]
  outcome: inactive

## CC(=O)c1ccc(O)cc1
[4]
  outcome: inactive
[5]
  outcome: inactive
[3]
  outcome: inactive

## OC[C@H]1O[C@@H](O[C@H]2[C@H](O)[C@@H](O)[C@H](O)O[C@@H]2CO)[C@H](O)[C@@H](O)[C@H]1O
[8]
  outcome: inactive

## CCCC1CCC(=O)CC1
[4]
  outcome: inactive
[3]
  outcome: inactive

## COc1ccc(OC)cc1
[5]
  outcome: inactive

## CCCCCCCCCO
[4]
  outcome: inactive
[5]
  outcome: inactive
[3]
  outcome: inactive

## CC(C)(C)C1CCC(O)CC1 (stereo unspecified)
[5]
  outcome: inactive

## CC(=O)N(C)C
[4]
  outcome: inactive
[5]
  outcome: inactive
[8]
  outcome: inactive

## CCO[Si](CC)(OCC)OCC
[5]
  outcome: inactive
[8]
  outcome: inactive

## O=C(O)CS
[4]
  outcome: inactive
[5]
  outcome: inactive

## FC(F)(F)c1ccc(Cl)c(Cl)c1
[4]
  AC50: 12 µM (active)
[8]
  outcome: inactive

## CC1=CCC(C(C)(C)O)CC1 (stereo unspecified)
[4]
  outcome: inactive
[5]
  outcome: inactive
[8]
  outcome: inactive

## O=C(OCc1ccccc1)c1ccccc1O
[5]
  AC50: 63 µM (active)
